# Measurements taken from PubChem BioAssay (NCI).
# Compounds without any hit were thinned out: in the full panel of roughly 79,000, 15% have a hit. A number with no mark means an inactive call. Activity calls are given as the source filed them. No stated cut-off is given here; in the data, active means growth inhibition above about 70%; inactive means the rest.
# Assays:
# [1] = NCI Yeast Anticancer Drug Screen. Data for the rad52 strain (AID 147);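 further: 0% = growth of vehicle-treated control cultures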; settings: S. cerevisiae rad52 mutant growth inhibition, stronger effect = higher value
# Method in brief: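 Screen used a yeast mutant impaired in DNA repair. After compound exposure, growth was measured. Values reflect inhibition compared with vehicle-treated cells.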
# [2] = NCI Yeast Anticancer Drug Screen. Data for the wt1 strain (AID 149);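 further: 0% = growth of vehicle-treated wt1 cultures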; settings: S. cerevisiae wt1 strain (SPY 50644) growth inhibition, stronger effect = higher value
# Method in brief: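 The wt1 strain was treated with compounds, and growth was compared with vehicle-treated cultures to give inhibition.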
# [3] = NCI Yeast Anticancer Drug Screen. Data for the rad50EPP+ strain (AID 151);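 further: 0% = growth of vehicle-treated control cultures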; settings: S. cerevisiae rad50 mutant strain, stronger effect = higher value
# Method in brief: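 Exposing the rad50EPP+ strain to each compound, growth was compared with vehicle-only cultures to give inhibition.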
# [4] = NCI Yeast Anticancer Drug Screen. Data for the mgt1 strain (AID 153); settings: S. cerevisiae mgt1 mutant growth inhibition, stronger effect = higher value
# Method in brief: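 Genetically defined yeast (mgt1) treated with compound; inhibition of growth expressed against vehicle-treated controls.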
# [5] = NCI Yeast Anticancer Drug Screen. Data for the rad50 strain (AID 155);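 further: 0% = growth of vehicle-only cultures of the same strain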; settings: S. cerevisiae rad50 strain growth inhibition, stronger effect = higher value
# Method in brief: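 Cells are treated with compound, grown, and their growth is then scored against vehicle-only cultures of the same repair-deficient yeast strain.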
# [6] = NCI Yeast Anticancer Drug Screen. Data for the mec2-1 strain (AID 157); settings: S. cerevisiae mec2-1 strain, stronger effect = higher value
# Method in brief: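 Readout is yeast growth inhibition, normalised to vehicle-treated controls, in the mec2-1 strain exposed to compound.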
# [7] = NCI Yeast Anticancer Drug Screen. Data for the rad14 strain (AID 159);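 further: 0% = growth of vehicle-treated control cultures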; settings: S. cerevisiae rad14 strain growth inhibition, stronger effect = higher value
# Method in brief: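 Readout: yeast growth inhibition, referenced to vehicle-only cultures. Strain bears a defined alteration in DNA damage repair.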
# [8] = NCI Yeast Anticancer Drug Screen. Data for the sgs1 mgt1 strain (AID 161);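 further: 0% = growth of cultures given vehicle only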; settings: S. cerevisiae sgs1 mgt1 strain, stronger effect = higher value
# Method in brief: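 Compounds are added to genetically altered yeast, and growth is compared with cultures given vehicle alone to give percent inhibition.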
# [9] = NCI Yeast Anticancer Drug Screen. Data for the CLN2oe strain (AID 163);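 further: 0% = growth of vehicle-only control cultures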; settings: S. cerevisiae CLN2oe strain, stronger effect = higher value
# Method in brief: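 Values reflect how much compound exposure reduced yeast growth, referenced to vehicle-exposed cells. Assay organism is a strain with a defined genetic change affecting cell-cycle control.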
# [10] = NCI Yeast Anticancer Drug Screen. Data for the cln2 rad14 strain (AID 165);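 further: 0% = growth equal to vehicle treated cultures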; settings: S. cerevisiae cln2 rad14 strain, stronger effect = higher value
# Method in brief: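 Relative to vehicle controls, growth inhibition of compound-treated cln2 rad14 yeast was recorded.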
# [11] = NCI Yeast Anticancer Drug Screen. Data for the bub3 strain (AID 167); settings: S. cerevisiae bub3 mutant strain, stronger effect = higher value
# Method in brief: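 Part of a panel of yeast mutants defective in DNA damage repair or cell cycle regulation. Each strain is grown with compound, and inhibition is calculated relative to solvent-treated cultures.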
# [12] = NCI Yeast Anticancer Drug Screen. Data for the wt2 strain (AID 169);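 further: 0% = growth of vehicle-treated yeast cultures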; settings: S. cerevisiae wt2 strain growth inhibition, stronger effect = higher value
# Method in brief: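 Values express reduction in yeast growth under compound treatment, referenced to vehicle-treated cells.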
# [13] = NCI Yeast Anticancer Drug Screen. Data for the mlh1 strain (AID 171);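 further: 0% = growth of vehicle-treated control cultures of the same strain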; settings: S. cerevisiae mlh1 strain growth inhibition, stronger effect = higher value
# Method in brief: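 Steps: expose the defined-mutant yeast strain to compound; expose a parallel culture to vehicle; measure growth; express compound effect as inhibition relative to the vehicle culture.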
# [14] = NCI Yeast Anticancer Drug Screen. Data for the sgs1 strain (AID 173);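 further: 0% = growth of vehicle-only control cultures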; settings: S. cerevisiae sgs1 mutant, stronger effect = higher value
# Method in brief: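 Treat defined-mutant yeast with compound; measure growth; calculate inhibition relative to vehicle-treated cells.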
# [15] = NCI Yeast Anticancer Drug Screen. Data for the mlh1 rad18 strain (AID 175); settings: S. cerevisiae mlh1 rad18 strain growth inhibition, stronger effect = higher value
# Method in brief: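 Test agents were incubated with a yeast strain of defined genotype (DNA damage repair defect). Inhibition of growth was derived by comparison with vehicle-exposed cultures.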
# [16] = at 5.0 µM (retest, dose inferred, filed as 0.5)
# [17] = at 50.0 µM (retest, dose inferred, filed as 5.0)
smiles,measurement,setting,value
CCC(/C=C/c1ccccc1)=N\Nc1ccc(Cl)cc1,growth inhibition,[1]; at 1.2 µM,-1%
same,growth inhibition,[1]; at 3.7 µM,2%
same,growth inhibition,[1]; at 11.0 µM,-1%
same,growth inhibition,[1]; at 33.0 µM,86% (active)
same,growth inhibition,[1]; at 100.0 µM,93% (active)
same,growth inhibition,[2]; at 1.2 µM,0%
same,growth inhibition,[2]; at 3.7 µM,-2%
same,growth inhibition,[2]; at 11.0 µM,-6%
same,growth inhibition,[2]; at 33.0 µM,48%
same,growth inhibition,[2]; at 100.0 µM,93% (active)
same,growth inhibition,[3]; at 1.2 µM,4%
same,growth inhibition,[3]; at 3.7 µM,9%
same,growth inhibition,[3]; at 11.0 µM,19%
same,growth inhibition,[3]; at 33.0 µM,17%
same,growth inhibition,[3]; at 100.0 µM,19%
same,growth inhibition,[4]; at 1.2 µM,-4%
same,growth inhibition,[4]; at 3.7 µM,4%
same,growth inhibition,[4]; at 11.0 µM,7%
same,growth inhibition,[4]; at 33.0 µM,5%
same,growth inhibition,[4]; at 100.0 µM,50%
same,growth inhibition,[5]; at 1.2 µM,3%
same,growth inhibition,[5]; at 3.7 µM,9%
same,growth inhibition,[5]; [16],2%
same,growth inhibition,[5]; at 11.0 µM,12%
same,growth inhibition,[5]; at 33.0 µM,77% (active)
same,growth inhibition,[5]; [17],83% (active)
same,growth inhibition,[5]; at 50.0 µM,97.6% (active)
same,growth inhibition,[5]; at 100.0 µM,93% (active)
same,growth inhibition,[6]; at 1.2 µM,0%
same,growth inhibition,[6]; at 3.7 µM,5%
same,growth inhibition,[6]; [16],-3%
same,growth inhibition,[6]; at 11.0 µM,9%
same,growth inhibition,[6]; at 33.0 µM,6%
same,growth inhibition,[6]; [17],80% (active)
same,growth inhibition,[6]; at 50.0 µM,85.5% (active)
same,growth inhibition,[6]; at 100.0 µM,52%
same,growth inhibition,[7]; at 1.2 µM,0%
same,growth inhibition,[7]; at 3.7 µM,0%
same,growth inhibition,[7]; at 11.0 µM,3%
same,growth inhibition,[7]; at 33.0 µM,0%
same,growth inhibition,[7]; at 100.0 µM,76% (active)
same,growth inhibition,[8]; [16],2%
same,growth inhibition,[8]; [17],81% (active)
same,growth inhibition,[8]; at 50.0 µM,86.5% (active)
same,growth inhibition,[9]; at 1.2 µM,-1%
same,growth inhibition,[9]; at 3.7 µM,1%
same,growth inhibition,[9]; at 11.0 µM,8%
same,growth inhibition,[9]; at 33.0 µM,8%
same,growth inhibition,[9]; at 100.0 µM,48%
same,growth inhibition,[10]; [16],5%
same,growth inhibition,[10]; [17],38%
same,growth inhibition,[10]; at 50.0 µM,89.5% (active)
same,growth inhibition,[11]; at 1.2 µM,-2%
same,growth inhibition,[11]; at 3.7 µM,2%
same,growth inhibition,[11]; [16],3%
same,growth inhibition,[11]; at 11.0 µM,5%
same,growth inhibition,[11]; at 33.0 µM,32%
same,growth inhibition,[11]; [17],86% (active)
same,growth inhibition,[11]; at 50.0 µM,97.8% (active)
same,growth inhibition,[11]; at 100.0 µM,51%
same,growth inhibition,[12]; at 1.2 µM,-4%
same,growth inhibition,[12]; at 3.7 µM,-9%
same,growth inhibition,[12]; at 11.0 µM,-4%
same,growth inhibition,[12]; at 33.0 µM,80% (active)
same,growth inhibition,[12]; at 100.0 µM,94% (active)
same,growth inhibition,[13]; at 1.2 µM,-2%
same,growth inhibition,[13]; at 3.7 µM,4%
same,growth inhibition,[13]; at 11.0 µM,4%
same,growth inhibition,[13]; at 33.0 µM,2%
same,growth inhibition,[13]; at 100.0 µM,52%
same,growth inhibition,[14]; at 1.2 µM,-3%
same,growth inhibition,[14]; at 3.7 µM,-4%
same,growth inhibition,[14]; at 11.0 µM,-1%
same,growth inhibition,[14]; at 33.0 µM,77% (active)
same,growth inhibition,[14]; at 100.0 µM,95% (active)
same,growth inhibition,[15]; [16],7%
same,growth inhibition,[15]; [17],91% (active)
same,growth inhibition,[15]; at 50.0 µM,96% (active)
